Test results from PubChem BioAssay AID743187 (National Center for Advancing Translational Sciences (NCATS), 2013).
The list shows a part of the results. Records with an inconclusive call do not appear. A number with no mark means an inactive call. Active and inactive are the calls of the source. Calls come from the whole dose curve; as a rule, active = well fitted inhibition curve with a large enough effect; inconclusive = small, poorly fitted or top-dose-only effect; inactive = no such curve, though single readings can be large or run the other way.

Target: Peroxisomal multifunctional enzyme type 2 (Homo sapiens) (UniProt P51659)
Assay: Extended Characterization of HPGD Inhibitors: Counterscreen Against HSD17b4
Conditions: purified HSD17B4, estradiol/NAD+, NADH fluorescence; series mostly up to 57.1 µM; activity change, negative = inhibition: at the top concentration
Text: The central role of HPGD is to inactivate prostaglandins such as prostaglandin E2 (PGE2) or prostaglandin D2 (PGD2). These prostaglandins are involved in a number of processes, including inflammation, differentiation, and cellular signaling, which makes HPGD an important target for pharmacological intervention. The […] enzyme 17b-hydroxysteroid dehydrogenase […] (HSD17b4 catalyzes the NAD+-dependent oxidation of a variety of substrates including acyl-CoAs, androgens and neurosteroids, as well as bile acids. HSD17b4 activity was screened by utilizing an electron donor (estradiol) and NAD+ as an electron acceptor/cofactor. An increase in the fluorescence intensity due to conversion of NAD+ to NADH was used to measure the enzyme activity.. NIH Chemical Genomics Center [NCGC] NIH Molecular Libraries Probe Centers Network [MLPCN] MLPCN Grant: MH084681 Assay Submitter (PI): Structural Genomics Consortium
3 uL of enzyme (final concentration 100 nM) or buffer were dispensed into a 1,536-well solid-bottom black plate (Greiner Bio One, Monroe, NC) followed by pin-tool transfer (23 nL) of compound (final concentration range 324 pM to 57.2 uM) and control (CID-24867619, final concentration range 5.23 nM to 11.4 uM). Samples were incubated (RT, protected from light) for 15 minutes followed by a 1 uL substrate addition of NAD+ and Estradiol (final concentrations of 1 mM and 50 uM, respectively, in 15% DMSO). Plates were centrifuged at 1,000 rpm for 15 seconds, then read immediately on a ViewLux High-throughput CCD imager (Perkin-Elmer) equipped with standard UV fluorescence optics (340 nm excitation, 450 nm emission), incubated for 1 hour (RT, protected from light) followed by a second read. Data were normalized ([…]) against no-enzyme (positive) and enzyme-containing (neutral) wells.

Chain of Peroxisomal multifunctional enzyme type 2 (Homo sapiens) (P51659 whole entry, looked up): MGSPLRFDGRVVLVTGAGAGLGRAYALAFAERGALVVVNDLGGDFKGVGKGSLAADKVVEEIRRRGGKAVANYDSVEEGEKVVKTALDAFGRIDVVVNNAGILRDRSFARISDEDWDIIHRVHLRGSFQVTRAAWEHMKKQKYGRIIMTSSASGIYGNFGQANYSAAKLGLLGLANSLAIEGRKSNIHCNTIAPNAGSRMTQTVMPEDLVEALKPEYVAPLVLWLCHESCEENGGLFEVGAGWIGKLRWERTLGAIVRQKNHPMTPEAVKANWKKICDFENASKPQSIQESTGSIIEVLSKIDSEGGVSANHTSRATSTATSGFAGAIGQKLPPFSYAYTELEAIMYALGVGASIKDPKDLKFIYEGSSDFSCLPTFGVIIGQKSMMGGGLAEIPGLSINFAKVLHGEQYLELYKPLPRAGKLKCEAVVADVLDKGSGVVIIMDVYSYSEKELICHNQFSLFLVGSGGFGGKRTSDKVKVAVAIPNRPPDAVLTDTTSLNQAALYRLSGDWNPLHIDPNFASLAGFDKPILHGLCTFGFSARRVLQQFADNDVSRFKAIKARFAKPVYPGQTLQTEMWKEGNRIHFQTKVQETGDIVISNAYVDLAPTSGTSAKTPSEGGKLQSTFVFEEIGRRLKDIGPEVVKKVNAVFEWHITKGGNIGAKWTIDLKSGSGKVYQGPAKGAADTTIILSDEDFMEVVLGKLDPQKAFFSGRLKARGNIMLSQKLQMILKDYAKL

Point of comparison: `Cc1cc(-c2nnc3n2CCCCC3)c(C)n1-c1cccc(Cl)c1`, “activity change, negative = inhibition” value -8.23%. Against it:
- Cc1cc(C)nc(NC(=S)N2CCN(c3cccc(C#N)c3)CC2)c1 — lower, -28.4%
- COc1cccc(NC(=S)N2CCN(c3ccccc3C(F)(F)F)CC2)n1 — lower, -11.1%
- FC(F)(F)c1cccc(N2CCN(C(=S)Nc3ccncc3)CC2)c1 — lower, -27.4%
- COc1cccc(NC(=S)N2CCN(c3ccc(Cl)cc3Cl)CC2)n1 — lower, -23.8%
- COc1ccnc(NC(=S)N2CCN(c3ncc(C(F)(F)F)cc3Cl)CC2)c1 — lower, -22.7%
- Cc1cc(C)nc(NC(=S)N2CCN(c3ccc4nonc4c3)CC2)c1 — higher, 0.76%

In the case of `Cc1cc(C)nc(NC(=S)N2CCN(c3ccc(Cl)cc3C(F)(F)F)CC2)c1`, the Potency is reported as 24.1 µM (active).
